Measurements from PubChem BioAssay (EPA / NIEHS).
Calls of active or inactive are those of the source. The calls were made as follows: active = hit-call score of the fitted dose curve at least 0.9, where 1 is the maximum; inactive = score below 0.9.

Each molecule was assayed on Cytochrome P450 4A22 (Homo sapiens) (UniProt Q5TCH4) (assay: LTEA_HepaRG_CYP4A22: Life Technologies and Expression Analysis (LTEA) Assay for Cytochrome P450 4A22 (CYP4A22) using HepaRG (AID 2283495)). Conditions: mRNA level, 48 h; actives raise or lower the signal.
Procedure: LTEA_HepaRG is a cell based, multiplexed-readout assay that uses HepaRG, a human liver cell line, with measurements taken at 48 hours after chemical dosing on a 96-well plate.LTEA_HepaRG_CYP4A22 is one of 102 assay component(s) measured in the LTEA HepaRG cell culture assay. It is a marker of NR mediated metabolism.Data from the assay component LTEA_HepaRG_CYP4A22 was analyzed into 1 endpoint. This assay endpoint, LTEA_HepaRG_CYP4A22, was analyzed with bidirectional fitting relative to DMSO as the negative control and baseline of activity. Using a type of inducible reporter, measures of mRNA induction for gain or loss-of-signal activity can be used to understand regulation of transcription factor activity. To generalize the intended target to other relatable targets, this assay endpoint is annotated to the cyp intended target family, where the subfamily is xenobiotic metabolism.
A total of 1060 chemcials from the ToxCast library were tested in eight-point concentration-response experiments. Cell culture and cytotoxicity assays were conducted at Thermo Fisher Scientific's Custom Services facility (Madison, WI). A single lot of human HepaRG cells (Thermo Fisher Scientific, Frederick, MD) was used for the cell culture experiments. 96-well format collagen type I coated plates of human HepaRG cells were prepared using established methods. Briefly, cryopreserved HepaRG cells were thawed, plated at a density of approximately 100,000 cells/well in HepaRG Thaw, Plate, and General Purpose media (HPRG770, Thermo Fisher Scientific), and incubated for 48 hours. 0.5% DMSO was selected as vehicle control to balance the requisite need of DMSO in HepaRG cultures to maintain differentiation (for example, baseline metabolism, proportions of hepatocytes vs. cholangiocytes), while enabling further hepatic receptor pathway activation (for example, PXR and CAR) in response to chemical exposure. 48 hours after plating, the culture medium was replaced with HepaRG Serum-Free Incudtion Media. Cells were exposed to each test chemical in duplicate and maintained in CO2 incubators for another 48 hours. Chemical plates were thawed to room temperature and 200x concentrations of treatment groups were prepared. 8-point conentration-reponse curves were made with the highest exposure at 100 uM, followed by half-log dilutions, all in 0.5% DMSO. Each test plate contained variouse controls, induction positive controls (1mM phenobarbital), cytotoxicity positive controls ([…] aflatoxin B1), vehicle controls (0.5% DMSO), and total lysis controls (0.5% DMSO). Cell morphology images were taken using an Essen IncuCyte FLR automated microscope, with six 96-well plates imaged in about 24 minutes. Images were captured and exported and JPEG files. Spent culture media was transfered to black-well plates for the LDH assay, and remaining media was sorted at -80 C for later use. Cells were treated with RLT buffer and frozen until shipped for gene expression analysis. Total RNA was isolated from the cell suspension in 75 uL of Buffer RLT (Qiagen, Germantown, MD 20874) by Quintiles/Expression Analysis (Durham, NC) using a custom isolation procedure. Total RNA from each plate well was transferred to a preamplification plate. Fluidigm's 96.96 Dynamic ArrayTM (Fluidigm, Amsterdam, the Netherlands) technology was used for gene expression analyses by quantitative reverse transcription polymerase chain reaction (qRT-PCR, performed by Quintiles/Expression Analysis, Durham, NC)89. Standard TaqManTM Assays (Applied Biosystems/ThermoFisher Scientific, Foster City, CA) were used to assess the expression of 93 genes selected based on their selectivity and sensitivity to important hepatic receptors known to be modulated by environmental chemicals; importance in human hepatocyte functionality; and hepatotoxicity. […]
In the case of `CCn1nc(C)c2c1C(=O)NCC(c1ccc(O)cc1)=N2`, the AC50 was 33.9 µM (active).
`COS(C)(=O)=O` was tested, and the outcome was “inactive”.
With `CCOc1ccc2[nH]cc(C(=O)NCc3ccccc3)c(=O)c2n1` the AC50 was 35.4 µM (active).
`c1ccc2cc3ccccc3cc2c1` was tested, and the outcome was “inactive”.
With `O=C1CN(N=Cc2ccc([N+](=O)[O-])o2)C(=O)N1` the AC50 was 44.3 µM (active).
`CCc1cccc(CC)c1N` was tested, and the outcome was “inactive”.
For `OCc1ccccc1`, the outcome was “inactive”.
For `O=C(O)c1ccc2c(c1)nc(C(=O)NC1CCN(C3CC3)CC1)n2Cc1cc(-c2ccc(Cl)s2)on1`, the outcome was “inactive”.
For `CC(C)c1nnc2ccc(-c3ocnc3-c3cc(F)ccc3F)cn12`, the AC50 was 31.8 µM (active).
For `CC(C)CCCCCCOC(=O)C1CCCCC1C(=O)OCCCCCCC(C)C` (stereo not given), the outcome was “inactive”.
`NC(=O)N(O)[C@@H]1COc2cc(OCc3ccccc3)ccc21` was tested, and the outcome was “inactive”.
`O=C(NO)C1(NS(=O)(=O)c2ccc(Oc3ccc(F)cc3)cc2)CCOCC1` was tested, and the AC50 was 68.9 µM (active).
For `C=CCc1cc(S(=O)(=O)c2ccc(O)c(CC=C)c2)ccc1O`, the AC50 was 82.6 µM (active).
For `c1ccc(C(O[C@@H]2CCCN(CCc3ccc4c(c3)OCO4)C2)c2ccccc2)cc1`, the AC50 was 6.12 µM (active).
`Cn1c(=O)c2[nH]cnc2n(C)c1=O` was tested, and the outcome was “inactive”.
With `Cc1nc(-c2ccccn2)ncc1C(=O)Nn1cc(C)c2cc(F)ccc21` the AC50 was 51.4 µM (active).
`O=C(O)c1cccc(C[C@@H]2COc3ccc(OCc4nc5cc(F)ccc5s4)cc3[C@@H]2O)c1` was tested, and the AC50 was 90.8 µM (active).
With `OCC(CO)(CO)CO` the outcome was “inactive”.
For `OC[C@H]1O[C@@](CO)(O[C@H]2O[C@H](CO)[C@@H](O)[C@H](O)[C@H]2O)[C@@H](O)[C@@H]1O`, the outcome was “inactive”.
For `NC(N)=O`, the outcome was “inactive”.
For `Nc1ccn([C@@H]2O[C@H](CO)[C@@H](O)[C@@H]2O)c(=O)n1`, the outcome was “inactive”.
In the case of `O=S1(=O)CCCO1`, the outcome was “inactive”.
For `OCCNCCO`, the outcome was “inactive”.
For `CCCCCCCCCC`, the outcome was “inactive”.
`OC(CCl)CCl` was tested, and the outcome was “inactive”.
`NC(=O)N1c2ccccc2C=Cc2ccccc21` was tested, and the outcome was “inactive”.
For `c1ccc2ncccc2c1`, the outcome was “inactive”.
With `COc1cc(C(C)C)c2c(c1)S(=O)(=O)N(COc1cc(=O)n3cccc(OCCN4CCCCC4)c3n1)C2=O` the AC50 was 20.9 µM (active).
For `O=C(O)c1cccc(C(=O)O)c1`, the outcome was “inactive”.
`Cn1cc[nH]c1=S` was tested, and the outcome was “inactive”.
With `CCN(CC)C(=S)SSC(=S)N(CC)CC` the outcome was “inactive”.
In the case of `CNC(C)=O`, the outcome was “inactive”.
For `CC(C)CC(C)O` (stereo not given), the outcome was “inactive”.
In the case of `CCCCCCCCCCCCCCO`, the outcome was “inactive”.
For `Cc1nccn1-c1ccc(Sc2cccc(C3(C(N)=O)CCOCC3)c2)cc1`, the AC50 was 6.16 µM (active).
With `O=S(=O)(O)c1ccc(N=Nc2c(O)ccc3cc(S(=O)(=O)O)ccc23)cc1` the outcome was “inactive”.
`CCCCCCCCCCCCCCCCOS(=O)(=O)O` was tested, and the outcome was “inactive”.
In the case of `CCCOc1ccc(S(=O)(=O)N2CCN(CC)CC2)cc1-c1nc2c(CC)n(Cc3ccccn3)nc2c(=O)[nH]1`, the AC50 was 9.92 µM (active).
In the case of `CCCC(CCC)C(=O)O`, the outcome was “inactive”.
For `C=CN1CCCC1=O`, the outcome was “inactive”.
